As a reminder, the AC50 is the concentration giving half of the maximal activity seen. The IC50 is the concentration at which inhibition is half-maximal. One may read the viability as a read-out of living cells in per cent, often relative to untreated cells.

Experiment [1] is described as follows: growth inhibition of DIPG glioma cells, dose response, cell-based, SU-DIPG-XIII, MIPE4.0, CellTiter-Glo, qHTS (AID 1347061; cut-off not given, nearly all actives have AC50 up to about 37 µM;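 further: cells exposed to compound for 48 hours before readout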). The following applies: SU-DIPG-XIII viability, CellTiter-Glo ATP luminescence. Background: In ATP-based viability assays light output follows the ATP content of the culture.
Experiment [2] is described as follows: growth inhibition of DIPG glioma cells, dose response, cell-based, SU-DIPG-IV, MIPE4.0, CellTiter-Glo, qHTS (AID 1347063; cut-off not given, nearly all actives have AC50 up to about 30 µM;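 further: compound exposure lasted 48 hours before the viability readout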). As to conditions: SU-DIPG-IV viability, CellTiter-Glo ATP luminescence.
The nature of experiment [3]: viability loss in pontine glioma line – cell-based, SU-DIPG-XXV, MIPE5.0, CellTiter-Glo, qHTS, dose response (AID 1347065; cut-off not given, nearly all actives have AC50 up to about 26 µM;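 further: cells exposed to compound for 48 hours before ATP readout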). The following applies: CellTiter-Glo ATP luminescence.
A short description of experiment [4]: SU-DIPG-XXV glioma cell viability, MIPE5.0 library, qHTS (AID 1347068; cut-off not given, nearly all actives have IC50 up to about 30 µM;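 further: cells exposed to compound for 48 hours before viability readout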). (In general: Quantitative high-throughput screening tests each substance at several concentrations.)
Experiment [5] is described as follows: sensitizers of A549 cells to miR-34 induction, primary screen, imaging, A549 dox-inducible miR-34, nuclei and caspase counts (AID 1347080;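 active means compounds whose cell count with miR-34 switched on is under 0.7 times the count with it off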). The following applies: A549 miR-34 inducible, Hoechst nuclei count, 48 h.
The nature of experiment [6]: survival rescue of mitochondrial mutant cells in low glucose, primary screen, MELAS cybrids, Rieske KO mouse fibroblasts, CellTiter-Glo (AID 1508586;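 active means mean z-score across replicates of 1.96 or higher in either the MELAS or the Rieske mutant cell line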;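 further: z relative to plate mean and SD of compound and empty wells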).
Experiment [7] can be described thus: growth inhibition of DIPG glioma cells, dose response, cell-based, SU-DIPG-XIII, MIPE5.0, CellTiter-Glo, qHTS (AID 1347064; cut-off not given, nearly all actives have AC50 up to about 23 µM;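 further: cells exposed to compound for 48 hours before the viability read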). The following applies: SU-DIPG-XIII viability, CellTiter-Glo ATP luminescence.
A short description of experiment [8]: SU-DIPG-VI glioma cell viability, MIPE4.0 library, CellTiter-Glo luminescence, qHTS (AID 1347066; cut-off not given, nearly all actives have AC50 up to about 30 µM;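 further: cells exposed to compound for 48 hours before readout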). As to conditions: CellTiter-Glo ATP luminescence.
The nature of experiment [9]: JHH-DIPG-1 glioma cell viability, MIPE5.0 library, CellTiter-Glo luminescence, qHTS (AID 1347067; cut-off not given, nearly all actives have AC50 up to about 26 µM;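 further: cells exposed to compound for 48 hours before readout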). As to conditions: JHH-DIPG-1 glioma viability, CellTiter-Glo ATP luminescence.
Experiment [10] can be described thus: growth inhibition of DIPG glioma cells, dose response, cell-based, JHH-DIPG-1, MIPE4.0, CellTiter-Glo, qHTS (AID 1347062; cut-off not given, nearly all actives have AC50 up to about 27 µM;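 further: cells exposed to compound for two days before readout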). As to conditions: JHH-DIPG-1 viability, CellTiter-Glo ATP luminescence.
A short description of experiment [11]: modifiers of HSF1 nuclear foci, imaging, Selleck Cancer Library (AID 1347162; in the data active means plate-normalised HSF1 focus index below about 0.46). The following applies: human cells, at 10 µM; SSMD: measured here: HSF1 foci SSMD mean; cell count: measured here: cell number; plate-normalised HSF1 focus index: stronger effect = lower value.
Experiment [12] can be described thus: ovarian cancer cell viability with rucaparib, profiling panel, oncology-focused library, rucaparib conditional (AID 1508598). As to conditions: patient-derived ovarian cancer cells, CellTiter-Glo viability, 144 h, stronger effect = lower value.
Where [13] appears, read: stronger effect = lower value, cell number ratio, induced over uninduced.
[14] abbreviates: measured here: relative caspase fold change +Dox/-Dox.
Setting [15] is: measured here: total cells with miR-34 induction, stronger effect = lower value.
The mark [16] stands for this setting: measured here: total cells without miR-34 induction.

Results filed as inconclusive are left out. Activity calls are given as the source filed them.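 How the source made its calls, unless noted: active means normalized viability below 100% at a tested concentration; inactive means the rest.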

Turning to `CCCCOc1c(C(=O)c2c(F)cc(C)cc2F)cnc2n[nH]cc12`, the result in experiment [1] was inactive. Moreover, the results for the AC50 in experiment [2] and in [3] were 4.18 µM (active) and 1.66 µM (active), respectively. Besides, the IC50 in experiment [4] was 3.72 µM (active). Moreover, the fold change in [5] (setting [13]) is 1.03 (inactive); in experiment [5] (setting [14]), 0.597. Also, the cell count in experiment [5] (setting [15]) stood at 1950; in experiment [5] (setting [16]) it was 1900. Besides, the z-score in [6] (MELAS cybrid survival, CellTiter-Glo 48 h, stronger effect = higher value) was 0.523 (inactive); in experiment [6] (Rieske KO mouse fibroblast survival, CellTiter-Glo 72 h) it was -1.74.

As for `CN1CCN(c2cc(C(=O)Nc3ccc4c(c3)-c3c(c(C(N)=O)nn3-c3ccc(F)cc3)CC4)c(Cl)cn2)CC1`, the half-maximal activity concentration (AC50) in [1] was 9.35 µM (active); in [2] it was 18.7 µM (active); in experiment [7], 14.8 µM (active); in [3], 10.5 µM (active); in experiment [8], 23.5 µM (active); in [9], 13.2 µM (active).

`O=C(NOC[C@H](O)CO)c1ccc(F)c(F)c1Nc1ccc(I)cc1F`: the concentration at half-maximal activity (AC50) in experiment [1] was 1.05 µM (active); in experiment [10], 2.35 µM (active). In addition, the outcome in experiment [8] was inactive. The figures for the fold change in [5] (setting [13]) and in experiment [5] (setting [14]) were 1.03 (inactive) and 2.04, respectively. Besides, the cell count amounted to 2530 in experiment [5] (setting [15]), 2470 in experiment [5] (setting [16]) and 7460 in experiment [11]. The SSMD in experiment [11] was found to be 3.29. The plate-normalised HSF1 focus index in experiment [11] is 1.21 (inactive). For the same molecule, the viability in experiment [12] (at 0.000305 µM, OCI-C5x cells, with rucaparib 10 µM, 100% = cells with rucaparib alone) is 115% (inactive); in experiment [12] (at 0.000305 µM, OCI-C5x cells, without rucaparib) it was 103% (inactive); in experiment [12] (at 0.000305 µM, OCI-P5x cells, with rucaparib 20 µM, 100% = cells with rucaparib alone) it was 79.9% (active); in experiment [12] (at 0.000305 µM, OCI-P5x cells, without rucaparib), 86.4% (active); in experiment [12] (at 0.00122 µM, OCI-C5x cells, with rucaparib 10 µM, 100% = cells with rucaparib alone), 110% (inactive); in experiment [12] (at 0.00122 µM, OCI-C5x cells, without rucaparib), 103% (inactive). For the same molecule, the viability in experiment [12] (at 0.00122 µM, OCI-P5x cells, with rucaparib 20 µM, 100% = cells with rucaparib alone) is 73.1% (active); in [12] (at 0.00122 µM, OCI-P5x cells, without rucaparib), 80% (active); in experiment [12] (at 0.00488 µM, OCI-C5x cells, with rucaparib 10 µM, 100% = cells with rucaparib alone), 111% (inactive); in [12] (at 0.00488 µM, OCI-C5x cells, without rucaparib) it was 101% (inactive); in experiment [12] (at 0.00488 µM, OCI-P5x cells, with rucaparib 20 µM, 100% = cells with rucaparib alone) it was 60% (active); in experiment [12] (at 0.00488 µM, OCI-P5x cells, without rucaparib), 73.8% (active). The viability was 111% (inactive) in experiment [12] (at 0.0195 µM, OCI-C5x cells, with rucaparib 10 µM, 100% = cells with rucaparib alone); 96.8% (active) in experiment [12] (at 0.0195 µM, OCI-C5x cells, without rucaparib); 51.1% (active) in experiment [12] (at 0.0195 µM, OCI-P5x cells, with rucaparib 20 µM, 100% = cells with rucaparib alone); 67.5% (active) in [12] (at 0.0195 µM, OCI-P5x cells, without rucaparib); 120% (inactive) in experiment [12] (at 0.0781 µM, OCI-C5x cells, with rucaparib 10 µM, 100% = cells with rucaparib alone); 94.3% (active) in [12] (at 0.0781 µM, OCI-C5x cells, without rucaparib). The viability is 46.8% (active) in experiment [12] (at 0.0781 µM, OCI-P5x cells, with rucaparib 20 µM, 100% = cells with rucaparib alone); 62.3% (active) in [12] (at 0.0781 µM, OCI-P5x cells, without rucaparib); 98.2% (active) in experiment [12] (at 0.313 µM, OCI-C5x cells, with rucaparib 10 µM, 100% = cells with rucaparib alone); 86.8% (active) in [12] (at 0.313 µM, OCI-C5x cells, without rucaparib); 41% (active) in [12] (at 0.313 µM, OCI-P5x cells, with rucaparib 20 µM, 100% = cells with rucaparib alone); 50.2% (active) in [12] (at 0.313 µM, OCI-P5x cells, without rucaparib). In addition, the viability in experiment [12] (at 1.25 µM, OCI-C5x cells, with rucaparib 10 µM, 100% = cells with rucaparib alone) was 66.9% (active); in experiment [12] (at 1.25 µM, OCI-C5x cells, without rucaparib), 68.4% (active); in experiment [12] (at 1.25 µM, OCI-P5x cells, with rucaparib 20 µM, 100% = cells with rucaparib alone), 40.4% (active); in experiment [12] (at 1.25 µM, OCI-P5x cells, without rucaparib) it was 44.1% (active); in experiment [12] (at 5 µM, OCI-C5x cells, with rucaparib 10 µM, 100% = cells with rucaparib alone), 34.4% (active); in [12] (at 5 µM, OCI-C5x cells, without rucaparib) it was 37.4% (active). Moreover, the viability in [12] (at 5 µM, OCI-P5x cells, with rucaparib 20 µM, 100% = cells with rucaparib alone) was 30.5% (active); in experiment [12] (at 5 µM, OCI-P5x cells, without rucaparib) it was 38.4% (active).

Take `CN(C[C@@H]1COCCO1)S(=O)(=O)Nc1ccc2ccc3ncc(-c4cnn(C)c4)cc3c(=O)c2c1`: the concentration at half-maximal activity (AC50) is 2.64 µM (active) in [1], 2.63 µM (active) in experiment [7] and 2.09 µM (active) in [3]. In addition, the molecule was called inactive in experiment [8]. Also, in experiment [4], the IC50 was 3.32 µM (active).

Regarding `CCOc1ccccc1OCCNC(C)Cc1ccc(OC)c(S(N)(=O)=O)c1` (centres undefined), the molecule was called inactive in [1], in experiment [2] and in experiment [8].

Regarding `C[C@@H](NCc1cc2ccccc2[nH]1)c1cccc2ccccc12`, the outcome in experiment [1], in [2] and in experiment [8] was inactive. Also, the values for the AC50 in experiment [3] and in experiment [9] were 26.3 µM (active) and 14.8 µM (active), respectively.

In the case of `COc1cc2ncnc(Nc3cc(Br)c(O)c(Br)c3)c2cc1OC`, the outcome in [1] and in [8] was inactive. The AC50 in experiment [2] is 2.35 µM (active).
